Eight compounds from PubChem BioAssay (NCI) can be followed below.

About 83,000 compounds went through this panel and 20% of them were active in at least one assay; those are over-represented in the sample as a whole.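 Interpretation: 100, growth as untreated; towards 0, rising growth inhibition; 0, no net growth; 0 to -100, cell death. Compounds scoring below 10 were considered active.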 A number with no mark means an inactive call. The source made the active and inactive calls.

Test systems include DU-145 prostate; K-562 leukemia; MALME-3M melanoma; MDA-MB-231 breast; RXF 393 renal; SF-268 CNS; SF-295 CNS; SF-539 CNS; UACC-257 melanoma; M14 melanoma; HCT-15 colon; HT29 colon; SNB-75 CNS; SNB-19 CNS; U251 CNS; SK-MEL-5 melanoma; UACC-62 melanoma; LOX IMVI melanoma; SK-MEL-28 melanoma; PC-3 prostate.
What all share (assay): NCI-60 one-dose screen, 48 h (100 = growth as untreated, 0 = no growth, -100 = all killed)
What all share (conditions): 10 µM unless noted

As to `FC(F)(F)c1ccc(Cn2cc(CSc3nc4ccccc4s3)nn2)cc1`, the growth is 108% with DU-145 prostate; 97.1% in the test with K-562 leukemia; 111% in the test with MALME-3M melanoma; 99% in the test with MDA-MB-231 breast; 104% with RXF 393 renal; 101% with SF-268 CNS. Further, the growth with SF-295 CNS is 95.8%; in the test with SF-539 CNS, 106%; with UACC-257 melanoma, 87%; in the test on M14 melanoma, 100%; in the test with HCT-15 colon, 101%; with HT29 colon, 94.4%. The growth in the test on SNB-75 CNS is 94%; in the test on SNB-19 CNS it was 101%; in the test with U251 CNS, 96.3%; in the test on SK-MEL-5 melanoma, 105%; in the test on UACC-62 melanoma it was 87.3%; with LOX IMVI melanoma it was 110%. Further, the growth with SK-MEL-28 melanoma is 105%.

Take `CC1CCN(C(=O)CCCl)c2ccccc21` (stereo not given): the growth with DU-145 prostate is 113%; with K-562 leukemia it was 147%; with MALME-3M melanoma it was 121%; in the test on MDA-MB-231 breast it was 85.4%; in the test on RXF 393 renal it was 123%; in the test on SF-268 CNS it was 99.7%. For the same compound, the growth in the test on SF-295 CNS was 160%; with SF-539 CNS, 126%; in the test with UACC-257 melanoma, 94.2%; in the test on M14 melanoma it was 95.4%; with HCT-15 colon, 102%; with HT29 colon it was 102%. For the same compound, the growth with SNB-75 CNS is 87.9%; with U251 CNS, 102%; with PC-3 prostate it was 103%; with SK-MEL-5 melanoma, 104%; with UACC-62 melanoma, 89.7%; with LOX IMVI melanoma, 91%. Besides, the growth in the test with SK-MEL-28 melanoma was 109%.

On to `Cn1cc(-c2csc(-c3c[nH]c4ccc(F)cc34)n2)c2ccnc(Cl)c21`, for which the growth with DU-145 prostate is 51.2%; in the test with K-562 leukemia, 53.3%; in the test with MALME-3M melanoma, 121%; in the test on MDA-MB-231 breast it was 60.9%; with RXF 393 renal it was 67.8%; in the test on SF-268 CNS, 92%. Moreover, the growth was 85% with SF-295 CNS; 68.9% in the test with SF-539 CNS; 39.3% in the test on UACC-257 melanoma; 57.4% in the test on M14 melanoma; 5.69% (active) with HCT-15 colon; 29.8% in the test with HT29 colon. Also, the growth in the test on SNB-75 CNS was 77.5%; in the test with U251 CNS, 49.6%; in the test on PC-3 prostate, 62.1%; in the test with SK-MEL-5 melanoma, 63.2%; in the test on UACC-62 melanoma it was 70.6%; with LOX IMVI melanoma, 67.5%. In addition, the growth with SK-MEL-28 melanoma was 93.5%.

With `C#CCOc1cccc(-c2ncnc3cc(NC(=O)C=C)ccc23)c1`, the growth with DU-145 prostate is 15.6%; in the test with K-562 leukemia, 24.2%; in the test on MALME-3M melanoma, 60.5%; in the test with MDA-MB-231 breast, 15.8%; with RXF 393 renal, 30.8%; in the test with SF-268 CNS, 49.6%. For the same compound, the growth in the test with SF-295 CNS was 43.2%; with SF-539 CNS, 8.33% (active); in the test on UACC-257 melanoma, 62.5%; in the test with M14 melanoma, 45.6%; with HCT-15 colon, 24%; in the test with HT29 colon, 10.8%. For the same compound, the growth in the test with SNB-75 CNS is 10.6%; in the test on SNB-19 CNS, 50.6%; with U251 CNS, 51.4%; in the test on SK-MEL-5 melanoma it was 68.5%; in the test with UACC-62 melanoma, 34.6%; in the test on SK-MEL-28 melanoma, 70.5%.

With `CN(CCC(=O)c1ccccc1)CCC(=O)c1ccccc1`, the growth was 104% in the test with DU-145 prostate; 61.7% in the test on K-562 leukemia; 105% in the test on MALME-3M melanoma; 97.3% with MDA-MB-231 breast; 97.9% with RXF 393 renal; 101% in the test with SF-268 CNS. For the same compound, the growth in the test with SF-295 CNS is 108%; in the test with SF-539 CNS, 88%; in the test with UACC-257 melanoma, 98.6%; in the test on M14 melanoma it was 94.7%; in the test on HCT-15 colon it was 103%; in the test on HT29 colon it was 117%. Moreover, the growth was 90.4% in the test with SNB-75 CNS; 98% with U251 CNS; 95.5% in the test on PC-3 prostate; 96.4% with SK-MEL-5 melanoma; 77.9% with UACC-62 melanoma; 103% in the test with SK-MEL-28 melanoma.

`N=C(N)c1ccc(-c2ccc(-c3cc(Cl)cc(Cl)c3)s2)nc1`: the growth was 1.39% (active) in the test with DU-145 prostate; -4.72% (active) with K-562 leukemia; 78.6% with MALME-3M melanoma; 61.1% in the test on MDA-MB-231 breast; 90.3% in the test on RXF 393 renal; 88.4% in the test on SF-268 CNS. The growth was 57.1% in the test with SF-295 CNS; 57.2% in the test with SF-539 CNS; 106% in the test with UACC-257 melanoma; 79.5% in the test on M14 melanoma; -7.35% (active) in the test on HCT-15 colon; 13.2% in the test with HT29 colon. Also, the growth is 105% in the test on SNB-75 CNS; -36.1% (active) in the test on U251 CNS; 71.3% in the test on PC-3 prostate; 94% in the test with SK-MEL-5 melanoma; 95.2% in the test with UACC-62 melanoma; -75.6% (active) in the test with LOX IMVI melanoma. For the same compound, the growth with SK-MEL-28 melanoma was 108%.

With `Nc1ncnc2c1N=C(c1ccc3c(c1)OCO3)CC(c1cccc(Nc3ccnc4cc(C(F)(F)F)ccc34)c1)N2` (stereo not given), the growth with DU-145 prostate is 87.3%; in the test on K-562 leukemia, 21%; in the test on MALME-3M melanoma it was 84.3%; in the test on MDA-MB-231 breast it was 88.4%; in the test with RXF 393 renal, 80.5%; in the test on SF-268 CNS it was 83.6%. The growth is 87.6% with SF-295 CNS; 98.9% in the test on SF-539 CNS; 74.9% in the test with UACC-257 melanoma; 94.2% in the test on M14 melanoma; 70.8% with HCT-15 colon; 69.6% in the test with HT29 colon. Also, the growth in the test with SNB-75 CNS is 76.9%; in the test with U251 CNS, 37.4%; in the test on PC-3 prostate, 75.6%; with SK-MEL-5 melanoma it was 84.6%; with UACC-62 melanoma, 87.1%; with LOX IMVI melanoma, 51.8%. In addition, in the test with SK-MEL-28 melanoma, the growth is 101%.

Turning to `CCN1CCN(CCNc2nccc(-c3c(-c4ccc(F)c(OC)c4)nc4sccn34)n2)S1(=O)=O`, the growth was 84.1% in the test with DU-145 prostate; 54.4% in the test with K-562 leukemia; -7.64% (active) in the test on MALME-3M melanoma; 50.8% with MDA-MB-231 breast; 45% with RXF 393 renal; 79% in the test with SF-268 CNS. The growth in the test on SF-295 CNS was 90.5%; in the test on SF-539 CNS it was 99.1%; in the test with UACC-257 melanoma, 30.7%; with M14 melanoma, 20.7%; in the test with HCT-15 colon, 94.6%; in the test on HT29 colon, 73.1%. Moreover, the growth in the test on SNB-75 CNS was 74%; in the test with U251 CNS, 76.8%; with PC-3 prostate it was 74.1%; in the test on SK-MEL-5 melanoma, 41.4%; in the test on UACC-62 melanoma, 15.5%; in the test with LOX IMVI melanoma, 40.3%. Besides, the growth in the test with SK-MEL-28 melanoma is 27.2%.
